# The campaign covered roughly 390,000 compounds. About 17,000 (4.4%) were called active. Not shown: some 8% with an inconclusive outcome. The list comes from a sample in which actives are over-represented; it also holds similar structures and randomly drawn compounds. Unmarked numbers belong to inactive results. Calls come from the whole dose curve; as a rule, active = well fitted inhibition curve with a large enough effect; inconclusive = small, poorly fitted or top-dose-only effect; inactive = no such curve, though single readings can be large or run the other way.
# Molecular target: Lysine-specific demethylase 4A (Homo sapiens) (UniProt O75164)
# Test: qHTS Assay for Inhibitors of JMJD2A-Tudor Domain; note: nearly all actives have a fitted effect of over 50% in size
# Settings: AlphaScreen JMJD2A-Tudor / H3K4me3 peptide binding; series mostly up to 114 µM; activity change, negative = inhibition: at the top concentration
# % is set by controls: 0 for no effect and ±100 for the full control effect; potency is the fitted concentration of half-maximal effect.
# Chain of Lysine-specific demethylase 4A (Homo sapiens) (O75164 whole entry, looked up, the tested form may be a part): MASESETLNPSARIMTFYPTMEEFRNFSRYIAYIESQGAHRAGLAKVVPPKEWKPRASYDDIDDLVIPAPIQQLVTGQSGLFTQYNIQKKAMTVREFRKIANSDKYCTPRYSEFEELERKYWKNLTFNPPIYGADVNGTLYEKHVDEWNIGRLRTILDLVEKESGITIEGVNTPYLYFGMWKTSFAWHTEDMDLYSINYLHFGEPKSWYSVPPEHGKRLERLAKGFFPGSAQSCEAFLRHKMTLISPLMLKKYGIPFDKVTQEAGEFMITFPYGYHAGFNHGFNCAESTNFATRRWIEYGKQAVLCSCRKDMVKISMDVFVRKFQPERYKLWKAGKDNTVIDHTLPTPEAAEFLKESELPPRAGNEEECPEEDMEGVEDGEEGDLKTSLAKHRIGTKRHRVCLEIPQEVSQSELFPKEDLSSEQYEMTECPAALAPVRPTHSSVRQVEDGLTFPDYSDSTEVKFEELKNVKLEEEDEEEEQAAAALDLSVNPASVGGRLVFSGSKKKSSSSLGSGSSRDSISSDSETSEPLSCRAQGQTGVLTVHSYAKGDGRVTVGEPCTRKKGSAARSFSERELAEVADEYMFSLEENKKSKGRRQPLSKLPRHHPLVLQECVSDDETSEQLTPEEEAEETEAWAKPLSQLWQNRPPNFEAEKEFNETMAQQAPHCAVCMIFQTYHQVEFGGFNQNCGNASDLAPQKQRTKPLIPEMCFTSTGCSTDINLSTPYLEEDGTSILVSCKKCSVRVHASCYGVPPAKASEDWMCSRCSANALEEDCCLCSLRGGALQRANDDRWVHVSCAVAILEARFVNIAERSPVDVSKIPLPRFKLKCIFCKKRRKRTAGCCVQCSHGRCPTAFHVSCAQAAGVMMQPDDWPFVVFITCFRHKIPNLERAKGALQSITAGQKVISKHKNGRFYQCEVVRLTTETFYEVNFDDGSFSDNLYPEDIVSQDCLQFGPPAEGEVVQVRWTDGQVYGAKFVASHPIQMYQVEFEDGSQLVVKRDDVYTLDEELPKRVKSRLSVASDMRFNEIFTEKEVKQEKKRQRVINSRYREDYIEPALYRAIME
SMILES,"activity change, negative = inhibition",Potency
CC1CCN(S(=O)(=O)c2ccc3c(c2)N(CC(=O)NCCc2ccccc2)C(=O)CO3)CC1,-19.4%,
CCN(CC)S(=O)(=O)c1ccc2c(c1)N(CC(=O)NCC(C)c1ccccc1)C(=O)CO2 (centres undefined),-20.5%,
CCOc1ccc(C2CC(=O)c3c([nH]c(C(=O)OCc4ccccc4)c3C)C2)cc1 (centres undefined),-34.6%,
CCC(=O)Nc1cccc(C(=O)OCc2cc(=O)n3nc(CC)sc3n2)c1,-3.97%,
CCCNC(=O)CCC(=O)N1Cc2ccccc2Oc2ncccc21,-21%,
COc1ccc(Cl)cc1NC(=O)Cn1c(=O)c2ccccc2n2nncc12,-26.8%,
COc1ccccc1CNC(=O)CCCCn1c(=O)c2ccccc2n(CC(=O)Nc2cc(Cl)ccc2C)c1=O,-10.9%,
O=C(O)CSC(NC(=O)c1cccnc1)(C(F)(F)F)C(F)(F)F,,89.1 µM (active)
CCn1c(CSCc2c(Cl)cccc2Cl)n[nH]c1=S,-16.5% [at 11.4 µM],
CCc1ccccc1NS(=O)(=O)c1ccc2nc(-c3ccccc3)[nH]c2c1,-10.6%,
S=c1[nH]nc(-c2ccccc2)n1/N=C/c1c[nH]c2ccccc12,,89.1 µM (active)
COc1ccc(-c2cn3c(n2)sc2cc(C(=O)Nc4ccccc4F)ccc23)cc1,-9.21%,
Cc1ccc(-c2cc(C(=O)NC3CCN(Cc4ccccc4)CC3)c3ccccc3n2)cc1,-14.5%,
O=[N+]([O-])c1ccccc1S(=O)(=O)Nc1cccc2cccnc12,,56.2 µM (active)
CCOC(=O)C1(CCOc2ccccc2)CCN(Cc2ccc(C#CCCO)cc2)CC1,-15.1%,
CCOc1ccc2nc(/N=C/c3nc(-c4ccccc4)oc3O)sc2c1,0.641%,
CCOc1ccc(OCC)c(NS(=O)(=O)c2ccc3[nH]c(=O)ccc3c2)c1,-14.2%,
COc1ccc2sc(N(CCCN(C)C)C(=O)c3ccc(S(=O)(=O)N(C)C4CCCCC4)cc3)nc2c1,,56.2 µM (active)
CCC(C)[C@@H](C(=O)N1CCNCC1)n1cc(CCCCN)nn1 (some centres undefined),-14.4%,
COc1cccc(-c2nn(-c3ccccc3)cc2/C=C(\C#N)C(=O)NCCCn2ccnc2)c1,,44.7 µM (active)
COc1cccc(CN2CCc3nc(SCC(=O)Nc4ccccc4)[nH]c(=O)c3C2)c1,-12.3%,
COc1ccc(C(=O)Nc2cccc(C(=O)OCc3cc(=O)n4c5c(sc4n3)CCCC5)c2)cc1,-28.5%,
COc1ccc(C2Nc3ccccc3C(=O)N2Cc2ccco2)cc1COc1cccc(NC(C)=O)c1 (centres undefined),,50.1 µM (active)
O=C1CC(c2ccc(F)cc2F)c2cc3c(cc2N1)OCO3 (centres undefined),-15.8%,
CC(Sc1nnnn1C)C(=O)NC(=O)NC1CCCCC1 (centres undefined),-15.8%,
Cc1ccc(NC(=O)CSc2nc3c(c(=O)[nH]2)CN(Cc2ccc4c(c2)OCO4)CC3)cc1C,-2.32%,
S=c1[nH]nc(/C=C/c2ccccc2)o1,-21%,
CCn1c2ccccc2c2cc(NC(=O)C/C(C)=N/NC(=O)c3ccccc3N)ccc21,-20.1%,
CCC(=O)N1CCc2cc(S(=O)(=O)NC(Cc3ccccc3)C(=O)NCc3ccc(C)cc3)ccc21 (centres undefined),-3%,

# Source: PubChem BioAssay AID504339 (National Center for Advancing Translational Sciences (NCATS), 2011)
